# Compounds with a hit are over-represented: about 6.7% of the library has one in this group of screens.
# Pf Dd2 inh: P. falciparum Dd2 growth inhibitors, primary screen, SYBR Green fluorescence, single dose replicates. 72 h; active compounds read low. activity change, % at 10 µM. 94,000 compounds, 2.3% hits. AID 1159554, 2015; in the data active = activity change below about -80%
# Tcruzi prolif: T. cruzi intracellular proliferation inhibitors, primary screen, cell-based, beta-gal Tulahuen parasites, NIH3T3 host, luminescence; AID 624255, 2012; inhibition, % at 8.34 µM; 77,000 compounds, 5.9% hits; T. cruzi beta-gal in NIH3T3, GalScreen luminescence, 90 h;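 active = mean inhibition above about 93%, with at least 55% of replicates each passing it, limit read from the data, passing the limit was not always enough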
# C diff HTS: C. difficile growth inhibitors, primary screen, HTS; growth activity, negative = inhibition, % at 16 µg/mL (by protocol); 86,000 compounds, 0.25% hits; Clostridium difficile clinical isolate growth, OD600, 24 h; active compounds read low; AID 1259249, 2017;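 active = mean growth activity at or below -80% and every replicate also at or below -80%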;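 also: 0% = DMSO wells and -100% = levofloxacin 16 µg/mL wells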
# Active calls of the source: *; / = no result given; ! = not active in a repeat.
SMILES,Pf Dd2 inh,Tcruzi prolif,C diff HTS
Cc1ccccc1-c1ccc([C@H]2[C@@H](CO)N3CCCCN(C(=O)Nc4cccc(F)c4)C[C@H]23)cc1,-38,-28,-98*
COc1ccccc1-c1cn(CC[C@H]2CC[C@H](NC(=O)NC(C)C)[C@H](CO)O2)nn1,-5,24,0
C[C@@H]1CCCCO[C@H](CN(C)C(=O)Nc2cccc3ccccc23)[C@H](C)CN([C@@H](C)CO)C(=O)c2cc(NC(=O)Nc3ccc4c(c3)OCO4)ccc2O1,-83*,49,7
Cc1noc(C)c1S(=O)(=O)N(C)C[C@H]1Oc2ccc(NC(=O)Nc3ccccc3)cc2CC(=O)N([C@H](C)CO)C[C@@H]1C,-22,34,/
CCCNC(=O)N1CC2(CN(S(C)(=O)=O)C2)c2c(n(C)c3cc(OC)ccc23)[C@H]1CO,9,/,-4
C[C@H]1CN([C@@H](C)CO)C(=O)c2cccc(NC(=O)Nc3ccc4c(c3)OCO4)c2O[C@@H]1CN(C)Cc1ccc(C(=O)Nc2ccccc2N)cc1,-85*,/,5
CCC(=O)N1CCCCN2[C@H](CO)[C@H](c3ccc(-c4cccc(C#N)c4)cc3)[C@@H]2C1,18,92,9
COc1ccccc1NC(=O)N1CCCCN2[C@@H](CO)[C@@H](c3ccc(C#CC4CC4)cc3)[C@@H]2C1,-90*,/,48
Cc1ccc(S(=O)(=O)N(C)C[C@H]2OCCCC[C@@H](C)Oc3ccc(NC(=O)CCCCCC(=O)Nc4ccccc4N)cc3C(=O)N([C@H](C)CO)C[C@@H]2C)cc1,-87*,/,-2
CCC(=O)N1CC2(C1)[C@H](c1ccccc1)[C@H](CO)N2CC1CCOCC1,7,/,-6
COc1ccc(S(=O)(=O)Nc2ccc3c(c2)C(=O)N([C@H](C)CO)C[C@H](C)[C@H](CN(C)S(=O)(=O)c2ccccc2)OCCCC[C@@H](C)O3)cc1,-18,/,-3
C[C@H]1CN([C@@H](C)CO)S(=O)(=O)c2ccc(-c3cncnc3)cc2O[C@@H]1CN(C)Cc1cncnc1,48,25,-4
C[C@H](CO)N1C[C@H](C)[C@@H](CN(C)C(=O)c2ccccc2)OCc2ccccc2-c2c(n(C)c3ccccc23)C1=O,-41,2,/
C[C@@H]1CN([C@H](C)CO)C(=O)c2cc(NC(=O)c3ccccc3)ccc2O[C@@H](C)CCCCO[C@@H]1CN(C)C(=O)C1CCCCC1,-84*,-22,6
CCC(=O)N1CC[C@@H]2[C@@H](CO)N(C)c3ccc(-c4cccc(F)c4)cc3[C@@H]21,6,27,-1
O=C(Nc1ccc(F)cc1)N1CCCCN2[C@@H](CO)[C@H](c3ccc(C#CC4CC4)cc3)[C@@H]2C1,-55,53,43
CC(C)CC#Cc1cnc2c(c1)C(=O)N([C@H](C)CO)C[C@@H](C)[C@H](CN(C)C(=O)Nc1cc(F)ccc1F)O2,-83*,107,-7
C[C@@H]1CN([C@H](C)CO)C(=O)c2cc(-c3ccccc3)cnc2O[C@@H]1CN(C)C(=O)c1cccnc1,4,/,-8
C[C@@H]1CN([C@H](C)CO)C(=O)c2c(c3ccccc3n2C)-c2ccccc2CO[C@@H]1CN(C)S(=O)(=O)c1ccc(Cl)cc1,-81*,69,/
OC[C@H]1[C@@H](c2ccc(Br)cc2)[C@H]2CN(Cc3ccccn3)CCCCN21,19,25,4
COc1ccc(NC(=O)N(C)C[C@@H]2OCCCC[C@H](C)Oc3ccc(NC(=O)C4CCCCC4)cc3C(=O)N([C@@H](C)CO)C[C@@H]2C)cc1,-76,46,3
C[C@@H]1CN([C@@H](C)CO)C(=O)c2cccc(NC(=O)c3ccncc3)c2O[C@H]1CN(C)Cc1ccncc1,-5,61,-2
C/C=C/c1ccc([C@H]2[C@@H](CO)N(CC3CCCCC3)[C@@H]2CNC(C)C)cc1,-94*,/,35
CC(=O)N1CCCCN2[C@H](CO)[C@H](c3ccc(-c4cccc(C)c4)cc3)[C@@H]2C1,-24,78,-11
CCCN(C)C[C@H]1OCCCC[C@@H](C)Oc2ccc(NS(=O)(=O)c3cccs3)cc2C(=O)N([C@@H](C)CO)C[C@@H]1C,-90*,93,-2
C[C@H]1CN([C@@H](C)CO)C(=O)c2cc(NC(=O)Cc3cn(C)c4ccccc34)ccc2O[C@@H]1CN(C)Cc1ccc(C(F)(F)F)cc1,-41,93,6
O=C(C[C@@H]1C[C@H]2c3cc(NC(=O)NC4CCCC4)ccc3O[C@H]2[C@@H](CO)O1)NCc1ccc(Cl)cc1,4,36,-3
